Laboratory results reported in PubChem BioAssay (NCATS).
Where “and” joins values, the source holds several entries; their conditions need not be identical. Equal entries are not always repeated. Records with an inconclusive call do not appear. Calls of active or inactive are those of the source. The call rests on the fitted dose curve; in most records, active means well fitted cell-killing curve with a large enough effect; inconclusive means small, poorly fitted or top-dose-only effect, or effect the other way; inactive means no such curve, though single readings can be large or run the other way.

Assay: Quantitative High-Throughput drug screen in 47 multiple myeloma cell lines against the NCATS MIPE library collection: JJN3_DSMZ cell viability assay (AID 1918966; further: nearly all actives have a fitted effect of over 50% in size)
Settings: JJN3 myeloma cells viability, CellTiter-Glo ATP, 48 h; series mostly up to 45.8 µM
Source text: PI: Beverly A. Mock Ph.D.
Laboratory of Cancer Biology and Genetics,
Center for Cancer Research, National Cancer Institute,
National Institute of Health, Bethesda, Maryland
Drug resistance and disease progression are common in multiple myeloma (MM) patients, underscoring the need for new therapeutic combinations. […] We hypothesized that effective combinations would reduce MYC expression and enhance p16 activity. […] These preclinical data identify potentially useful drug combinations for evaluation in drug-resistant MM and reveal potential mechanisms of combined drug sensitivity.
Described herein is the primary MIPE qHTS used to cherrypick compounds. Validated compounds were then further tested for potential synergistic activiy.
[1] Peat TJ, Gaikwad SM, Dubois W, Gyabaah-Kessie N, Zhang S, Gorjifard S, Phyo Z, Andres M, Hughitt VK, Simpson RM, Miller MA, Girvin AT, Taylor A, Williams D, D'Antonio N, Zhang Y, Rajagopalan A, Flietner E, Wilson K, Zhang X, Shinn P, Klumpp-Thomas C, McKnight C, Itkin Z, Chen L, Kazandijian D, Zhang J, Michalowski AM, Simmons JK, Keats J, Thomas CJ, Mock BA. Drug combinations identified by high-throughput screening promote cell cycle transition and upregulate Smad pathways in myeloma. Cancer Lett. 2023 Aug 1;568:216284. doi: 10.1016/j.canlet.2023.216284. Epub 2023 Jun 24. PMID: 37356470; PMCID: PMC10408729.
SEQUENCE No. (e.g., 1, 2, 3, etc.); […] (e.g., Cells, Incubation, Reagent, etc.); VALUE and DESCRIPTION.
1; Cells; 5 uL; white, solid bottom 1536-well Greiner assay plate.
2; Compounds; 23 nL; Kalypsis pin tool (Wako USA) equipped with a 1536-well pin head to transfer to the assay plates.
3; Incubation; 48 hours; 37C incubation.
4; Reagent;5uL; CellTiter Glo (Promega).
5; Detector; 425V; Luminescence; Viewlux PerkinElmer.
NOTES (numbers refer to Sequence numbers above)
1. The cell-based screening methods employed in this study were like those previously published. Briefly, the corresponding myeloma cell lines were screened in 1,536-well plates with 500 cells, 5-uL per well for inhibition of cell viability (assessed by measuring ATP levels with CellTiterGlo).
2. NCATS MIPE 4.0 library of approved and investigational drugs were added using the Kalypsis pin tool. Wells treated with DMSO only for 100% viability and media only wells for 0% viability were used as controls.
3. The assay plates were covered and incubated for 48 hours in a 37C, 5% CO2 incubator with controlled humidity.
4. After 48 hours, CellTilter-GloTM luminescent substrate mix (Promega) reagent was added to the assay plate and plates we incubated for 5 min at room temperature.
5. Signal was measured as median relative luminescence units on a ViewLux (PerkinElmer) multiplate reader.
[1] Heske CM, Davis MI, Baumgart JT, Wilson K, Gormally MV, Chen L, Zhang X, Ceribelli M, Duveau DY, Guha R, Ferrer M, Arnaldez FI, Ji J, Tran HL, Zhang Y, Mendoza A, Helman LJ, Thomas CJ. Matrix Screen Identifies Synergistic Combination of PARP Inhibitors and Nicotinamide Phosphoribosyltransferase (NAMPT) Inhibitors in Ewing Sarcoma. Clin Cancer Res. 2017 Dec 1;23(23):7301-7311. doi: 10.1158/1078-0432.CCR-17-1121. Epub 2017 Sep 12. PMID: 28899971; PMCID: PMC6636827.
Potency means the concentration at half of the fitted maximal effect.

SMILES	Potency
COCC(=O)NCC=Cc1ccc2ncnc(Nc3ccc(Oc4ccc(C)nc4)c(C)c3)c2c1	23.5 µM (active)
CNCc1ccc(-c2[nH]c3cc(F)cc4c3c2CCNC4=O)cc1	inactive
CCOC(=O)C1=C[C@]2(CC)CCCN3CCc4c(n1c1ccccc41)[C@@H]32	18.7 µM (active)
N[C@@H]1CONC1=O	inactive
O=C(Nc1nc2ccccc2n1CCN1CCOCC1)c1cccc([N+](=O)[O-])c1	20.9 µM (active)
NC(=O)c1ccc(-c2nc(-c3ccc4c(c3)OCO4)c(-c3ccccn3)[nH]2)cc1	0.0042 µM (active)
Cc1oncc1C(=O)Nc1ccc(C(F)(F)F)cc1	inactive
CS(=O)(=O)c1cccc(CNc2nc(Nc3ccc4c(c3)CCC(=O)N4)ncc2C(F)(F)F)c1	16.6 µM (active)
Cc1cn[nH]c1	1.48 µM (active)
NNCCc1ccccc1	18.7 µM (active)
O=C1[C@H](Cc2ccc(O)cc2)N2C(=O)CCN(C(=O)NCc3ccccc3)[C@H]2CN1Cc1cccc2ccccc12	7.43 µM (active)
Oc1ccc(C2CNCCc3c2cc(O)c(O)c3Cl)cc1 (stereo not given)	inactive
O=NN(CCCl)C(=O)NCCCl	0.148 µM (active)
Oc1cccc(-c2nc(N3CCOCC3)c3oc4ncccc4c3n2)c1	0.108 µM (active)
CCCCNc1cc(C(=O)O)cc(S(N)(=O)=O)c1Oc1ccccc1	inactive
CC1(C)Cc2c(-c3ccccc3)c(-c3ccc(Cl)cc3)c(CC(=O)O)n2C1	20.9 µM (active)
CC1(C)SCCN(S(=O)(=O)c2ccc(OCC#CCO)cc2)[C@@H]1C(=O)NO	inactive
COc1ccc(-c2ccc3c(N4CCOC[C@H]4C)nc(N4CCOC[C@H]4C)nc3n2)cc1CO	0.0132 µM (active)
COc1ccc(-c2oc3cc(OC)ccc3c2C(=O)c2ccc(C#N)cc2)cc1	inactive
Cn1cc(-c2ccc3nnc(C(F)(F)c4ccc5ncccc5c4)n3n2)cn1	0.0264 µM (active)

SMILES	Potency
N#CC[C@H](C1CCCC1)n1cc(-c2ncnc3[nH]ccc23)cn1	5.26 µM (active)
O=C1CCCC2=C1C(c1[nH]ncc1Cl)N=C(Nc1nc3ccccc3o1)N2 (stereo not given)	5.26 µM (active)
Cc1cccc(-c2[nH]c(C(C)(C)C)nc2-c2ccc3nccnc3c2)n1	18.7 µM (active)
COc1cccc2cc(-c3nc(C4CCC(C(=O)O)CC4)n4ncnc(N)c34)[nH]c12 (stereo not given)	1.05 µM (active)
CC(C)(C)OC(=O)CN(Cc1ccc(Cl)cc1)Cc1ccc([N+](=O)[O-])s1	10.5 µM (active)
COc1ccccc1-c1cccc(-c2c(O)c3cc(C#N)c(Cl)cc3[nH]c2=O)c1	inactive
Nc1nc2ccc(OC(F)(F)F)cc2s1	16.6 µM (active)
NC(=O)c1cnccn1	inactive
COc1cc(Nc2ncc3c(n2)-c2ccc(Cl)cc2C(c2c(F)cccc2OC)=NC3)ccc1C(=O)O	inactive
CO[C@@H]1[C@H](N(C)C(=O)c2ccccc2)C[C@H]2O[C@]1(C)n1c3ccccc3c3c4c(c5c6ccccc6n2c5c31)C(=O)NC4	4.18 µM (active)
CCOc1ccc(Cc2cc([C@@H]3O[C@H](CO)[C@@H](O)[C@H](O)[C@@H]3O)ccc2Cl)cc1	inactive
CC(C=CC1=C(C)CCCC1(C)C)=CC=CC(C)=CC(=O)O	5.9 µM (active) and 1.66 µM (active)
CCCn1c(=O)c2[nH]c(C34CC5CC3C[C@@H](C5)C4)nc2n(CCC)c1=O	13.2 µM (active)
CC(C)(Sc1ccc(CCN(CCCCC2CCCCC2)C(=O)NC2CCCCC2)cc1)C(=O)O	18.7 µM (active)
NC[C@H](O)c1ccc(O)c(O)c1	4.18 µM (active)
CN(C)c1ccc(Nc2nc(N)n(C(=O)c3c(F)cccc3F)n2)cc1	20.9 µM (active)
Cc1cc(Nc2nc(N[C@@H](C)c3ncc(F)cn3)ncc2Cl)n[nH]1	18.7 µM (active)
CC(C)(N)C(=O)N[C@H](COCc1ccccc1)C(=O)N1CCC2(CC1)CN(S(C)(=O)=O)c1ccccc12	3.72 µM (active)
Cc1cc(C=c2sc3nc4ccccc4n3c2=O)c(C)n1-c1ccccc1	4.18 µM (active)
COc1c(Cl)cc2c([nH]c3cnccc32)c1NC(=O)c1cccnc1C	18.7 µM (active)
